The list is not random: actives were taken first. Their share in the collection is about 11%.
ERK AVP block: vasopressin-driven ERK pathway inhibition. Potency, µM (doses to about 57.5 µM), for inactives: at the top dose activity, negative = inhibition, hits mostly inhibitors. HEK293-V1b, vasopressin-stimulated pERK AlphaScreen. 72,000 tested, 0.99% active. AID 995; also: nearly all actives have a fitted effect of over 55% in size
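Overnight-seeded V1b-HEK293 cells in 1% FBS got compound, then vasopressin (25 nM final, 5 min, 37C), then lysis buffer. AlphaScreen detection of phospho-ERK; activity normalized to basal and full-stimulation controls.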
Bst PK mod: alters activity of Bacillus stearothermophilus pyruvate kinase. purified pyruvate kinase, luminescence ATP production; ribose 5-phosphate activator present at AC10. Potency, µM. 51,000 tested, 1.2% active; in the data active = potency below about 11 µM; inconclusive = mostly about 12 µM to 25 µM;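 the screen sought inhibitors and activators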;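 also: scaled between full activation by ribose 5 phosphate and full inhibition by luteolin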
HADH2 inh: HADH2 (human) dehydrogenase inhibition; Q99714; recombinant HADH2, NADH fluorescence, beta-hydroxybutyryl-CoA; Potency, µM (doses to about 57.1 µM), for inactives: at the highest dose activity change, negative = inhibition, usual class: inhibitors; 73,000 tested, 3.4% active; AID 886; also: nearly all actives have a fitted effect of over 60% in size
Target sequence (Q99714 whole entry, looked up, one chain of several): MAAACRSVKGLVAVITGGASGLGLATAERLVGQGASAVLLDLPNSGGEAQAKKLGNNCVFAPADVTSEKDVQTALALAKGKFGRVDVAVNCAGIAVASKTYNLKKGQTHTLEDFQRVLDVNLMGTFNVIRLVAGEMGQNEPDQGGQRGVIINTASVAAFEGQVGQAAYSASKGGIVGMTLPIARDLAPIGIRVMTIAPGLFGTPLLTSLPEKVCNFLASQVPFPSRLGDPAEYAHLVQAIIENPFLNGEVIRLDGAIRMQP
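Buffer 100 mM Tris-HCl pH 9.0/0.01% Tween-20; HADH2 20 nM; NAD+ 1 mM; beta-hydroxybutyryl-CoA 90 uM (all final). 15 min cpd preincubation, RT.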
Luciferase inh: inhibitors of firefly luciferase; purified firefly luciferase, luminescence, 8 min; Potency, µM (doses to about 57.1 µM), inactives show at the top dose activity change, negative = inhibition, usual class: inhibitors; AID 411; 72,000 tested, 2.2% active; P08659; also: nearly all actives have a fitted effect of over 40% in size
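Titration-based qHTS; buffer 50 mM imidazole pH 7.2, 50 mM KCl, 7 mM MgCl2, 10 uM ATP, 0.01% Tween 20, 0.05% BSA; luciferase/luciferin detector mix added after compound; 8 min, ambient; luminescence.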
HSD17B inhib: inhibitors of human HSD17B10 dehydrogenase. AID 893. Q99714. 75,000 tested, 7.6% active. recombinant HSD17B10, NADH fluorescence kinetic. Potency, µM (series often up to 57.1 µM), inactives show top-dose activity change, negative = inhibition, usual class: inhibitors;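 also: the protocol describes HADH2 (HSD17B10) and not the HSD17B4 of the title; nearly all actives have a fitted effect of over 70% in size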
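20 nM HADH2, pH 9.0 Tris/Tween; cpd preinc 15 min RT; start w/ 1 mM NAD+ + 90 uM b-hydroxybutyryl-CoA; kinetic fluor ex360/em450 q30s x 4 min; delta last-first.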
ALOX15 inhib: 15-hLO (ALOX15) enzyme inhibition; 74,000 tested, 1.4% active; Potency, µM (titrated, usually from 57.1 µM), for inactives: top-dose activity change, negative = inhibition, actives largely listed as inhibitors; P16050; purified 15hLO-1, xylenol orange hydroperoxide absorbance; also: nearly all actives have a fitted effect of over 55% in size
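40 nM 15hLO-1 + cpd, 15 min RT; start w/ 50 uM AA (final), 6 min RT; stop/detect w/ 200 uM XO + 300 uM Fe(II) in 50 mM H2SO4, 30 min; A573/A405. Buffer 25 mM Hepes pH 7.5, 0.01% Triton X-100. No-enzyme wells as negative control.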
* hit, by the source's call; i = inactive; ? = inconclusive; nt = no result shown; ! = repeats disagree; [ ] = another dose, or the depositor's remark. Unless noted, calls follow the shape of the dose curve; as a rule, active = well fitted curve in the direction sought with a large enough effect; inconclusive = small, poorly fitted or top-dose-only effect, or another doubt; inactive = no such curve, though single readings can be large; an effect the other way counts as inactive or inconclusive. Unless noted, % is scaled to controls: 0 for no effect and ±100 for the full control effect; potency is read from the fitted curve at half-maximal effect.

SMILES	ERK AVP block	Bst PK mod	HADH2 inh	Luciferase inh	HSD17B inhib	ALOX15 inhib
Nc1c(S(=O)(=O)c2cccs2)c2nc3ccccc3nc2n1CC1CCCO1 (stereo not given)	-3%	>57	nt	2%	25µM*	-19%
Cc1ccc(-c2cc(C(=O)N3CCN(C(=O)c4ccco4)CC3)no2)cc1	-21%	>57	-24%	-4%	-8%	2%
NC(=O)c1cc2ccc(O)cc2oc1=NCc1ccccc1	30%	nt	3.2µM*	-5%	32µM*	-15%
O=c1c2ccccc2c(/C=N/n2cnnc2)c(O)n1-c1ccccc1F	-2%	>57	?	4%	25µM*	4%
CCOc1ccc(-c2nc(CSCC(=O)N3CCN(c4cccc(OC)c4)CC3)c(C)o2)cc1	13µM*	nt	-2%	?	-11%	-5%
O=C(O)c1cc2ccccc2c(S(=O)(=O)O)c1O	-16%[11.5 µM]	nt	9%[11.4 µM]	3%[11.4 µM]	5%[11.4 µM]	-2%[11.4 µM]
O=C(O)CCc1nn2cc(-c3ccccc3)nc2[nH]c1=O	nt	>26	nt	-1%[25.5 µM]	nt	nt
COc1ccc(-c2nc3cnc(N4CCOCC4)nc3n(Cc3cccc(OC)c3)c2=O)cc1	6%	nt	5%	-2%[11.4 µM]	-7%	-2%
O=C(OCc1nc2ccccc2s1)c1cccs1	10%	nt	-9%	10µM*	-3%	-8%
c1ccc(CN2CCC3(CC2)SSC2(CCN(Cc4ccccc4)CC2)SS3)cc1	3%[11.5 µM]	nt	?	0%[11.4 µM]	-2%[11.4 µM]	4%[11.4 µM]
CC[C@@]1(O)C(=O)COc2c1cc1n(c2=O)Cc2c-1nc1cccc(C(C)C)c1c2[Si](C)(C)C	-1%	nt	118%	nt	3.2µM*	nt
CCCCN(C)C(=O)CCCCn1c(=O)[nH]c2cc(OCC)c(OCC)cc2c1=O	4%	>57	-22%	3%	25µM*	-6%
O=C(c1csnn1)N1CCC2(CC1)CCN(c1cccc(-c3ccccc3)c1)CC2	21%	nt	6%	0%[11.4 µM]	-4%	-5%
COCC(=O)N1CCC2(CC1)CCN(C(=O)Nc1cccc(C#N)c1)CC2	-22%	nt	7%	0%[11.4 µM]	10%	42%
Nc1nc(N2CCOCC2)nc2ccccc12	3%	nt	20µM*	-1%	25µM*	7%
C/C(=C\C(=O)Nc1nccs1)c1ccccc1	-8%	i	2%	25µM*	-9%	8%
CCOc1ccc(C(=O)Nc2cccc(C)n2)cc1	22%	9.8*	-7%	13µM*	-8%	-14%
Cn1c2ccccc2c2ncn(CCCN3CCOCC3)c(=O)c21	0%	9.7*	?	-1%	32µM*	-1%
O=C(NCCN1CCOCC1)c1cc(-c2ccc(O)cc2)on1	-18%	nt	-19%	1%	-1%	5%
O=C(c1ccncc1)N1CCC2(CC1)CCN(c1ccccn1)CC2	?	nt	-8%	-3%[11.4 µM]	32µM*	0%
COc1ccc(-c2nc3cnc(N4CCNCC4)nc3n(CCc3ccccc3)c2=O)cc1	34%	nt	12%	2%[11.4 µM]	?	4%
CCCn1c(-c2ccc(F)cc2)nc2c(NCC(C)(C)CN(C)C)nc(C)nc21	-9%	nt	?	nt	25µM*	13µM*
CCOC(=O)Cc1csc(NC(=O)c2ccc3c(c2)OCO3)n1	-15%	nt	-17%	20µM*	1%	-12%
COc1ccc(S(=O)(=O)n2ccnc2)c2cccnc12	-5%	>57	?	2%	25µM*	1%
OCc1cc([C@@H](O)CNCCCCCCOCCCCc2ccccc2)ccc1O	?	nt	11%	16µM*!	-10%	?
SMILES	ERK AVP block	Bst PK mod	HADH2 inh	Luciferase inh	HSD17B inhib	ALOX15 inhib
COc1ccc(-c2nc(N3CCCC3)nc3nn4c(C)cc(C)nc4c23)cc1	13%	>57	20%	1%	25µM*	-19%
CCOC(=O)Nc1ccc2c(CN3CCN(S(=O)(=O)c4ccccc4)CC3)cc(=O)oc2c1	9%	>57	-8%	0%	?	2%
C=CCNc1oc(-c2ccc(OCC)cc2)nc1C#N	?	5.3*	32µM*	-2%	25µM*	5%
CC1CCCN(S(=O)(=O)c2cccc(-c3cn4cccnc4n3)c2)C1 (stereo not given)	-3%	>57	i	2%	20µM*	-13%
Oc1ccc(Br)cc1-c1nc2cnccn2c1NC1CCCC1	32µM*	>57	-5%	0%	?	?
O=C1C(Cl)=C(Nc2ccc(S(=O)(=O)Nc3ccccn3)cc2)C(=O)c2ccccc21	-26%[11.5 µM]	nt	2.5µM*	2%[11.4 µM]	1.3µM*	?
C/C(CCN1CCc2nc(-c3ccccc3)c(-c3ccccc3)cc2C1)=N\OC[C@@H](O)[C@@H]1O[C@@H]2OC(C)(C)O[C@@H]2[C@H]1O	5%[11.5 µM]	nt	11%[11.4 µM]	1%[11.4 µM]	2%[11.4 µM]	1%[11.4 µM]
CCN(CC)CCOC(=O)c1c(C)n(C)c2ccc(OC)cc12	nt	>26	nt	0%[25.5 µM]	nt	nt
Cn1c(NCc2ccco2)nc2c1c(=O)n(Cc1ccc(Cl)c(Cl)c1)c(=O)n2C	nt	1.9*	nt	2%[25.5 µM]	nt	nt
COc1ccc(C2C(=O)c3ccccc3C2=O)cc1	9%	nt	nt	nt	2%	-11%
CC(=O)N[C@@H](C(=O)O)C(C)(C)SN=O	10%	nt	-1%	1%	-16%	-10%
O=C(Nc1ccc2nn(-c3ccccc3)nc2c1)c1ccc2c(c1)OCO2	2%	>57	-24%	0%	32µM*	-18%
Cc1cccc(NC(=O)c2sc(NC(=O)c3ccco3)c(C#N)c2C)c1C	38%	>57	-12%	0%	-11%	-23%
NCCCCC(N)C(=O)NC(Cc1ccc(O)cc1)C(=O)NC(CCCCN)C(=O)O (stereo not given)	-19%	nt	nt	nt	3%	0%
Cc1cnc(C)c(N2CCC(C(=O)NCc3ccco3)CC2)n1	-1%	>57	6%	-3%	-5%	-6%
COc1c2ccoc2cc2oc(C)cc(=O)c12	?	nt	nt	nt	-1%	-2%
Cc1cc(C)n(C2CCCCC2OC(=O)c2ccccc2)n1 (stereo not given)	nt	>26	nt	-2%[25.5 µM]	nt	nt
C#CCOc1ccc2c(C)cc(=O)oc2c1	2%	>57	3%	3%	3%	0%
CCN1C(=O)[C@H]2[C@H]3[C@H](O)[C@H](O)C/C(=N/O[C@@H](C)c4cn([C@H]5COC[C@H]5O)nn4)[C@@H]3CC[C@@H]2C1=O	-10%[11.5 µM]	nt	-1%[11.4 µM]	1%[11.4 µM]	-3%[11.4 µM]	3%[11.4 µM]
